Screens deposited in PubChem by Broad Institute.
This excerpt belongs to a sample that is enriched for hits.
IDE exosite inh: insulin-degrading enzyme (human) exo-site inhibition; purified IDE, FL-6b probe fluorescence polarization; hits give low values; P14735; z-score at 20 µM; actives 6.3% (n = 17,000); AID 1259349;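 active = z-score of -3 or lower, meaning strong loss of probe binding signal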;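 note: His-tagged human IDE residues 42-1019 made in E. coli with 30 nM FL-6b probe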
The depositor's hits bear a star; ! = a repeat was not active.

SMILES	IDE exosite inh
COC(=O)C[C@H]1CC[C@H]2[C@H](COc3ccc(NS(=O)(=O)c4ccc(C)cc4)cc3C(=O)N2C)O1	-1.7
Cc1cccc(-c2ccc([C@H]3[C@@H](CO)N4CCCCN(Cc5ccncc5)C[C@H]34)cc2)c1	-5.9*
COc1ccc(NC(=O)N2CCC3(CC2)CN(C(=O)CN2CCOCC2)[C@H](CO)c2[nH]c4cc(OC)ccc4c23)cc1	-0.88
CCCNC(=O)N1CCC2(CC1)CN(Cc1cccc(OC)c1)[C@@H](CO)c1[nH]c3cc(OC)ccc3c12	-3.1*
COc1ccc(-c2ccc([C@H]3[C@H]4CN(C(=O)NC(C)C)CCCCN4[C@H]3CO)cc2)cc1	-11*
O=C(Cc1cccnc1)N1CC(=O)N2[C@H](C1)[C@H](c1ccc(-c3cccc(F)c3)cc1)[C@@H]2CO	-1.9
CCC(=O)N1[C@H](CO)[C@H](c2ccccc2)[C@@H]1CNC(=O)CN1CCOCC1	0.99
Cc1ccccc1-c1ccc([C@H]2[C@H](CO)N3CCCCN(S(C)(=O)=O)C[C@@H]23)cc1	-4.6*
COc1ccccc1S(=O)(=O)N(C)C[C@H]1OCc2ccccc2-c2ccccc2C(=O)N([C@@H](C)CO)C[C@H]1C	-0.39
CCN1CC(=O)N2[C@@H](CO)[C@H](c3ccc(-c4ccccc4F)cc3)[C@@H]2C1	0.47
N#Cc1ccc(-c2ccc([C@@H]3[C@H]4CN(C(=O)C5CCCC5)CC(=O)N4[C@H]3CO)cc2)cc1	1.8
CCN(C[C@@H]1[C@@H](c2ccc(C3=CCCCC3)cc2)[C@@H](CO)N1C(C)=O)C(C)=O	-0.15
CCCC#Cc1ccc([C@H]2[C@H]3CN(C(=O)c4ccccn4)CC(=O)N3[C@H]2CO)cc1	2.6
Cc1cccc(-c2ccc(C3[C@@H]4CN(C(=O)Cc5ccncc5)C[C@H]3N4)cc2)c1 (some centres not stated)	0.11
Cc1ccccc1-c1ccc([C@H]2[C@H]3CN(C(=O)Nc4ccc(F)cc4)CCCCN3[C@H]2CO)cc1	3.4
CN1CCN(C(=O)C[C@H]2C[C@@H]3c4cc(NS(C)(=O)=O)ccc4O[C@@H]3[C@H](CO)O2)CC1	-0.57
C/C=C/c1ccc([C@@H]2[C@H]3CN(C(=O)Cc4cccnc4)CC(=O)N3[C@H]2CO)cc1	0.073
Cc1cccc(-c2ccc([C@H]3[C@@H](CO)N4CCCCN(S(=O)(=O)c5cccc(C)c5)C[C@@H]34)cc2)c1	-1.1
COc1ccc(C#Cc2ccc([C@H]3[C@H](CO)N4CCCCN(C(=O)Nc5ccccc5F)C[C@@H]34)cc2)cc1	2.3
O=C(C1CC1)N1CC(=O)N2[C@H](C1)[C@H](c1ccc(C#CCc3ccccc3)cc1)[C@@H]2CO	-4.6*
CC(=O)NC[C@@H]1[C@@H](c2ccccc2)[C@@H](CO)N1C(=O)Cc1ccncc1	0.19
CO[C@@H]1CC[C@H]2CCOc3c(C#N)cccc3C(=O)N(C)C[C@H](c3ccccc3)CC(=O)N(C)C[C@@H]1O2	-0.19
COCC(=O)Nc1ccc2c(c1)C(=O)N(C)C[C@@H](OC)[C@@H](C)CN(CCc1ccccc1)[C@@H](C)CO2	0.082
COCC(=O)N1CCCCN2[C@H](C1)[C@H](c1ccc(-c3ccccc3)cc1)[C@@H]2CO	-0.42
COc1ccc(NC(=O)N(C)C[C@@H]2OCCCC[C@H](C)Oc3ccc(NC(=O)c4ccncc4)cc3C(=O)N([C@H](C)CO)C[C@H]2C)cc1	1.3
SMILES	IDE exosite inh
COCC(=O)N1CCCCN2[C@H](CO)[C@H](c3ccc(C#Cc4cccnc4)cc3)[C@H]2C1	2.6
CCCC#Cc1ccc([C@H]2[C@@H](CO)N3CCCCN(CC4CCOCC4)C[C@@H]23)cc1	4.2
Cc1cccc(-c2ccc([C@@H]3[C@H](CO)N4CCCCN(Cc5cncnc5)C[C@@H]34)cc2)c1	-7.5*
O=C(C1CCOCC1)N1CC(=O)N2[C@@H](CO)[C@H](c3ccc(-c4ccccc4F)cc3)[C@@H]2C1	-1.1
O=C(NC[C@@H]1N[C@@H](CO)[C@H]1c1ccccc1)C1CCCC1	2.3
OC[C@H]1[C@@H](c2ccc(-c3cccnc3)cc2)[C@H]2CN(Cc3ccccn3)CCCCN21	-1.1
COc1ccc(NC(=O)N2CCCCN3[C@@H](CO)[C@@H](c4ccc(-c5ccccc5C)cc4)[C@@H]3C2)cc1	-4.5*
N#C[C@H]1[C@H](c2ccccc2-c2ccccc2F)[C@@H](CO)N1C(=O)Cc1ccccc1	-0.14
COc1ccc(-c2ccc([C@H]3[C@@H](CO)N4C(=O)CN(C(=O)c5ccccn5)C[C@@H]34)cc2)cc1	-1.3
CNC[C@H]1OCCCC[C@H](C)Oc2ccc(NS(=O)(=O)c3ccc(F)cc3)cc2C(=O)N([C@H](C)CO)C[C@@H]1C	0.61
O=C1CN(Cc2ccc(F)cc2)C[C@@H]2[C@H](c3ccc(-c4ccccc4F)cc3)[C@H](CO)N12	-1.7
O=C(c1ccc(F)cc1)N1C[C@@H]2N[C@H](C1)C2c1ccc(/C=C/c2ccccc2)cc1 (some centres not stated)	-4.6*!
